# ID4 SMM – binders of human ID4 protein | P47928 | calls only | small molecule microarray, Flag-ID4 binding, fluorescence F/B | 1.2% of 31,000 active; call rule not given here;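 further: a binder raises fluorescence above local background on the spot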
# Target sequence (P47928 whole entry, looked up): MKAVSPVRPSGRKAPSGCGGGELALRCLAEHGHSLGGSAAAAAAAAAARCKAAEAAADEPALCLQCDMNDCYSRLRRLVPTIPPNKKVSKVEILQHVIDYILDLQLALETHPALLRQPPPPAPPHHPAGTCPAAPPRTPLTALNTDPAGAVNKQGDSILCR
# p53 PUMA act – restores mutant p53 pathway signaling in SW480 cells | AID 624151 | activation, % at 9.98 µM | SW480 PUMA-promoter luciferase, p53 mutant reactivation | 1.5% of 28,000 active; in the data active means activation above about 52%; inconclusive means no clear call, values can overlap the other calls
# Active calls of the source: *; i = inactive; ? = inconclusive; / = not tested or not shown; + = active, no number. Only some compounds are listed: those with a hit (about 2.3% of all), similar ones and a draw of the others.
SMILES,ID4 SMM,p53 PUMA act
O=C(COc1ccc(Br)cc1Cl)Nc1ccccc1[N+](=O)[O-],i,39.3
Cc1ccc2oc(-c3ccc(NC(=O)Cn4c(=O)oc5ccccc54)cc3)nc2c1,i,60.3*
CCn1c(SCC(=O)Nc2ccc(C)cc2C)nnc1-c1cccs1,i,10.9
O=C(CSC1CC(=O)N(c2ccccc2)C1=O)Nc1cccc(Cl)c1 (stereo unspecified),i,1.2
O=C(Nc1ccc(Cl)cc1)Nc1ccccc1C(=O)NCc1ccco1,i,80.1*
COC(=O)COc1cccc(NC(=O)c2ccc(-c3ccccc3)cc2)c1,i,-15.8
COC(=O)c1cc(OC)c(OC)cc1NC(=O)CSc1nc2ccccc2o1,i,104.7*
COc1ccc(-c2cc(=O)c3c(O)cc(O[C@@H]4O[C@H](C(=O)O)[C@@H](O)[C@H](O)[C@H]4O)cc3o2)cc1,i,/
CC1CCN(S(=O)(=O)c2cn(CC(=O)N(C)Cc3ccccc3)c(=O)c3ccccc23)CC1,i,-6.2
O=C(Cn1cnc2ccccc2c1=O)NCc1ccco1,i,2.4
CC(=O)C(C)Sc1ncnc2sc(-c3ccccc3)cc12 (stereo unspecified),i,72.6*
Cc1noc(C)c1NC(=O)N(C)C[C@@H]1OCCCC[C@@H](C)Oc2ccc(NS(=O)(=O)c3cccs3)cc2C(=O)N([C@@H](C)CO)C[C@H]1C,i,8.0
Cc1ccc(-c2cc(C(=O)NCc3ccccn3)no2)cc1,i,48.3
COc1cc(NC(=O)COc2ccccc2OC)cc(OC)c1,i,1.1
Cc1ccc2nc(-c3cccnc3)cc(C(=O)Nc3ccc(S(=O)(=O)NC(C)(C)C)cc3)c2c1,i,-8.2
CC(=O)c1ccc(NC(=O)CSc2nnc3n(-c4ccccc4)c(=O)c4c5c(sc4n23)COC(C)(C)C5)cc1,i,23.4
CC1CCc2c(sc3nc(SC(C)C(=O)Nc4ccccc4)nc(N)c23)C1 (stereo unspecified),i,118.4*
O=S(=O)(NC1CCN(Cc2cccc(OCCO)c2)CC1)c1ccc(Cl)cc1,i,/
O=S(=O)(N[C@@H]1CCCN(Cc2cccc(OCCO)c2)C1)c1cc(Cl)ccc1Cl,+,/
Cc1ccc2c(CC(=O)NCc3ccco3)coc2c1C,i,-24.2
CN(C)c1nc(N)nc(CSc2ncc(Cl)cc2Cl)n1,i,62.2*
Cc1noc(C)c1S(=O)(=O)N(C)C[C@@H]1OCCCC[C@@H](C)Oc2ccc(NC(=O)CCCN(C)C)cc2C(=O)N([C@H](C)CO)C[C@@H]1C,i,1.3
Cc1ccc(-n2c(SCC(=O)Nc3ccc(Br)cc3)nnc2-c2ccco2)cc1,i,-13.1
CS(=O)(=O)Nc1ccc(S(=O)(=O)NCC2CCCO2)cc1 (stereo unspecified),i,-4.3
Cn1c(=O)[nH]c(=O)c2c1ncn2CCNCc1ccco1,+,-0.4
SMILES,ID4 SMM,p53 PUMA act
O=S(=O)(c1ccc(Br)cc1)c1nc(-c2ccc(F)cc2)oc1NCc1cccnc1,i,-3.5
COc1ccc(-c2nn(C)c(=O)c3ccccc23)cc1CNC(=O)Nc1ccccc1,i,1.0
COc1cccc(C(=O)Nc2ccc(NC(=O)C3CCCCC3C(=O)O)cc2)c1 (stereo unspecified),+,-9.9
O=C(COc1ccc(Cl)cc1C1C2=C(CCCC2=O)NC2=C1C(=O)CCC2)Nc1ccc(Cl)cc1,i,-21.1
COc1ccc(NC(=O)O[C@@H](c2ccc(OCCO)cc2)[C@H](CCO)OC)cc1,i,/
O=S(=O)(c1cccc2cccnc12)N1CCN(Cc2ccc(OCCO)cc2)CC1,+,/
CNC[C@@H]1Oc2ccc(NC(=O)Cc3cn(C)c4ccccc34)cc2CC(=O)N([C@H](C)CO)C[C@@H]1C,i,-15.0
Cc1ccc(C)c(OCCCCSc2ncccn2)c1Cl,i,38.9
Cc1cccc(NC(=O)CNS(=O)(=O)c2ccc(Br)cc2)c1C,i,-9.7
CC1=CCC(C(=O)O)C(C(=O)Nc2ccc(OC(F)(F)F)cc2)C1 (stereo unspecified),i,-11.4
COC(=O)CNS(=O)(=O)c1ccccc1[N+](=O)[O-],i,-5.1
CCCCC/C=C\C/C=C\CCCCCCCC(=O)OC(CO)CO,i,/
O=C(CSc1nc(O)cc(=O)n1-c1ccccc1)Nc1cccc2ccccc12,i,-10.5
Cc1noc(C)c1NC(=O)N(C)C[C@@H]1OCCCC[C@@H](C)Oc2ccc(NS(=O)(=O)c3cn(C)cn3)cc2C(=O)N([C@H](C)CO)C[C@H]1C,+,5.7
CCC1C/C(=C\c2sccc2C)C(=O)/C(=C/c2sccc2C)C1 (stereo unspecified),i,-4.2
O=C(COc1ccccc1[N+](=O)[O-])Nc1ccc(N2CCN(C(=O)c3ccco3)CC2)cc1,i,9.7
COc1cc(CNCc2ccccc2)cc(I)c1OCC#N,i,12.3
Cc1cc(C(F)(F)F)nc2snc(Br)c12,i,0.8
O=C(CSc1nnc(-c2ccc(Cl)cc2)o1)Nc1ccccc1C(F)(F)F,i,68.0*
CN1c2ccccc2Oc2nnc(N3CCN(c4ccccc4)CC3)cc21,i,95.0*
O=C(CCN1C(=O)c2ccccc2C1=O)Nc1cccc(O)c1,i,18.6
COCCOC(=O)N1C(=O)[C@@]2(c3cc(C#CCNC(N)=O)ccc31)[C@H](C(=O)N1CCc3cc(OC)c(OC)cc3C1)[C@H]1C(=O)O[C@H](c3ccccc3)[C@H](c3ccccc3)N1[C@@H]2c1ccccc1OCCO,i,/
Cc1ccc(NC(=O)COc2ccc(Cl)cc2Br)c([N+](=O)[O-])c1,i,14.1
Cc1cccc(NC(=O)c2ccccc2NC(=O)COc2ccccc2Cl)c1C,i,11.6
Cc1cc(Cl)ccc1OC(C)C(=O)Nc1cccc(-c2nnc(-c3ccccc3)o2)c1 (stereo unspecified),i,84.7*
SMILES,ID4 SMM,p53 PUMA act
O=C(CC(=O)c1ccccc1)c1ccccc1,i,96.6*
Cc1nnc(SCC(=O)Nc2ccc(Cl)cc2O)s1,i,-15.1
CC(=O)Nc1ccc(C(=O)CSc2nc3ccccc3o2)cc1,i,56.3*
Cc1ccc(S(=O)(=O)c2nc(-c3ccccc3F)oc2NCC2CCCO2)cc1 (stereo unspecified),i,15.2
COc1ccc(Cl)cc1NC1=NC2CS(=O)(=O)CC2S1 (stereo unspecified),i,-0.9
CCOc1ccccc1Nc1nc(N)nc(CSc2nccc(C)n2)n1,i,16.3
Cc1ccc(N2CC(C(=O)Nc3ccc(S(=O)(=O)NCC4CCCO4)cc3)CC2=O)cc1 (stereo unspecified),+,1.1
C=CCOC(=O)[C@H]1[C@@H]2C(=O)O[C@@H](c3ccccc3)[C@@H](c3ccccc3)N2[C@@H](c2ccc(OCCOC(=O)[C@H]3C[C@H]4C(=O)N5CCC[C@H]5C(=O)N4[C@H]3c3ccc(O)cc3)cc2)[C@]12C(=O)Nc1ccccc12,i,/
O=C(C[C@H]1CC[C@H](NC(=O)C2CCC2)[C@H](CO)O1)NCCCN1CCOCC1,i,/
CC(OC(=O)c1cccc(O)c1)C(=O)O (stereo unspecified),i,2.5
O=C(CCN1C(=O)C2C3c4ccccc4C(c4ccccc43)C2C1=O)Oc1ccccc1[N+](=O)[O-] (stereo unspecified),i,-11.4
C[C@H](CO)N1C[C@H](C)[C@H](CN(C)C(=O)Nc2ccc(C(F)(F)F)cc2)Oc2c(NC(=O)Nc3cccc4ccccc34)cccc2C1=O,+,-11.7
COC(=O)c1cc(-c2ccccc2)sc1NC(=S)Nc1cn(C)nc1C,+,5.5

# High-throughput results (PubChem)
